From paper PMC4336329 (PLoS ONE, 2015)
Among all 310,000 compounds or so, about 14,000 (4.5%) showed an effect of 50% or more. Effects have a minus sign here. What follows is part of a selection rich in strong results, with near analogues and random picks from the rest.

Each compound was assayed against human ether-à-go-go-related gene (hERG) potassium channel (human, UniProt Q12809) (assay: primary screen, population patch clamp on CHO cells stably expressing hERG; higher = less effect of the substance).
Chain of human ether-à-go-go-related gene (hERG) potassium channel (Q12809 whole entry, looked up): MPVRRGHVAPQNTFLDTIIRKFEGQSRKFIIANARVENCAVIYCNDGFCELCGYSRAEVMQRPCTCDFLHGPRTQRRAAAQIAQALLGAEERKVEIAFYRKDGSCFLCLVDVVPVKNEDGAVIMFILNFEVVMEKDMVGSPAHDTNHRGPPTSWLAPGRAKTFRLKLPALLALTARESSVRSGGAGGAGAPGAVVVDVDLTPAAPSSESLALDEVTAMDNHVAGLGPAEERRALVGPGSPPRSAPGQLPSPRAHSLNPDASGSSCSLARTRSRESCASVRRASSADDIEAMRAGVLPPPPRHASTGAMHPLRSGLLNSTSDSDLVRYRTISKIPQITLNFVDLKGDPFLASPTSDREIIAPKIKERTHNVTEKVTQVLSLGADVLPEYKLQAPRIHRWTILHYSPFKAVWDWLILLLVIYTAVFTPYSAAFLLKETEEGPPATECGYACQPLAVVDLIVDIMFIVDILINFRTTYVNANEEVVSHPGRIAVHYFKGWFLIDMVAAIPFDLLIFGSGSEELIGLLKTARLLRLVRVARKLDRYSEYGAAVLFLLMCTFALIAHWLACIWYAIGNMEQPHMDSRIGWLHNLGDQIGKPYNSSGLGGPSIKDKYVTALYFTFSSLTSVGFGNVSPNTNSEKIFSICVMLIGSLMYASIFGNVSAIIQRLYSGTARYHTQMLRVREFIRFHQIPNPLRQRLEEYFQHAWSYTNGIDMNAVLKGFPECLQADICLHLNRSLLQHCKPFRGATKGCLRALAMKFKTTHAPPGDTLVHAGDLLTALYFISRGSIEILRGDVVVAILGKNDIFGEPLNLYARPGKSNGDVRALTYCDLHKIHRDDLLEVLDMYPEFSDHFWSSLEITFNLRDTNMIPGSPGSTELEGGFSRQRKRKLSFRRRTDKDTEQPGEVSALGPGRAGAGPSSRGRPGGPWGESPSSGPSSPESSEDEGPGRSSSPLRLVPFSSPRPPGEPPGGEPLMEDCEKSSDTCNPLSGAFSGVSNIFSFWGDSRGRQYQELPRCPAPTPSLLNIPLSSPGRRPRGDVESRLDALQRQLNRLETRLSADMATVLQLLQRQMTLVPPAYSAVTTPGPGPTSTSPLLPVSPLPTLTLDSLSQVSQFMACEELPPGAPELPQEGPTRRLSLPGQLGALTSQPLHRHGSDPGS
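Note: peak tail current of the secondary pulse compared with the same well before compound.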

SMILES	hERG current change (%, negative = inhibition) at 10uM [%]
CCCCN(C(=O)CSc1nnnn1C)C1CCS(=O)(=O)C1 (centres unmarked)	-28.1
Cc1cc(C(=O)N2CCN(c3ncccn3)CC2)sc1-c1ccccc1	-3.34
COc1ccc(CN2CCCC(C(=O)Nc3cccc(-n4cccn4)c3)C2)c(F)c1 (centres unmarked)	-30.3
COc1ccc(OCC(=O)Nc2cc(-c3nn4c(C)nnc4s3)ccc2C)cc1	-4.85
COc1ccccc1NC(=S)N1CCC(c2nc3cc(C)c(C)cc3[nH]2)CC1	-21
Cc1ccc2cc(CN(Cc3ccco3)S(=O)(=O)c3c(C)ccc4nsnc34)c(=O)[nH]c2c1	2.82
Cc1ccccc1OCC(=O)N/N=C/c1c(C)nn(-c2ccccc2)c1Cl	1.74
CCOc1ccccc1C(=O)NCC(=O)N(C)Cc1cccnc1	-3.07
COc1ccc(CNC(=O)COC(=O)[C@H](Cc2c[nH]c3ccccc23)NC(=O)c2cccs2)cc1	-0.701
CCN(CC)S(=O)(=O)c1ccc(N2CCOCC2)c(NC(=O)COc2ccccc2C#N)c1	-3.3
CCOc1cccc(CN2CCC(n3nccc3NC(=O)C3CCCC3)CC2)c1	-55.3
Cc1nn(Cc2ccc(C(=O)N3N=C(C(F)F)CC3(O)C(F)F)cc2)c(C)c1[N+](=O)[O-] (centres unmarked)	-62.9
CCN(CC)S(=O)(=O)c1ccc(NC(=O)CCN2C(=O)C3CC=CCC3C2=O)cc1 (centres unmarked)	-30
Cc1cc(S(=O)(=O)Nc2ccc(C(=O)NCCCN3CCCC3=O)cc2)ccc1F	8.37
COc1cc(CNCCc2c[nH]c3ccccc23)ccc1OCc1ccccc1F.Cl	-52
CC(=Nc1ccccc1N)c1c(O)n(C)c(=O)n(C)c1=O	21
CC(C)Oc1ccc(-c2nc(NCC3CCCO3)c3ccccc3n2)cc1 (centres unmarked)	-27.4
CCCN(CCC)CCCNC(=O)CN1C(=O)CSc2ccc(S(=O)(=O)N3CCOCC3)cc21	20.2
Cc1ccc(/C=C2\SC(N3CCCC3)=NC2=O)cc1	-22.4
COc1cc(CN2CCN(Cc3ccc([N+](=O)[O-])cc3)CC2)c([N+](=O)[O-])cc1OC.O=C(O)C(=O)O	-68.2
O=C(Nc1ccc(Cl)c(C(F)(F)F)c1)NC1CC2CCCC(C1)N2C1CC1 (centres unmarked)	-10.1
CN(C)S(=O)(=O)c1ccc(C(=O)OCC(=O)NCc2ccco2)cc1	11.6

SMILES	hERG current change (%, negative = inhibition) at 10uM [%]
OCCCNc1nc(-c2ccc(Cl)cc2)nnc1-c1ccccc1	-40
CCc1nc(N(CC)CC)c2oc3ccccc3c2n1.Cl	-21.1
CC1CCC2(CC1)NC(=O)N(NC(=O)c1cccs1)C2=O (centres unmarked)	9.08
CCCN1Cc2cccc(C(=O)N3CCN(c4cc(Cl)ccc4C)CC3)c2C1=O	-52.5
O=C(NCCN1CCN(c2ccccc2)CC1)Nc1ccccc1Cl	-43.3
Cl.Oc1cccc(Nc2nc(NCC3CCCO3)c3ccccc3n2)c1 (centres unmarked)	-61.4
O=C(O)c1ccc(NC(=O)C2(c3ccccc3)CCOCC2)cc1	-5.57
CC(C)Cn1c(N2CCN(C(=O)/C=C/c3ccccc3)CC2)nc2ccccc21	-69.1
Cc1cc(CNC(=O)c2cccc(OC3CCN(S(=O)(=O)N(C)C)CC3)c2)on1	0.225
O=C(COC(=O)/C=C/c1cccc(Br)c1)NC1CC1	-2.84
O=C(Nc1c2c(nc3ccccc13)CCCC2)c1ccccc1F	-3
CCN(Cc1ccc(NC(C)=O)cc1)CC1CCCN(CCc2cccc(F)c2)C1 (centres unmarked)	-24.4
CCOC(=O)Cn1c(=O)oc2cc(S(=O)(=O)N3CCn4c3nc3ccccc34)ccc21	-56.3
CCOC(=O)CN1C(=N)N(c2nc(NC(C)C)nc(NC(C)C)n2)CC1=O	-73.8
CCN(CC)CCCNC(=O)C1c2ccccc2C(=O)N(CCOC)C1c1ccc(F)cc1 (centres unmarked)	14.9
CC(C)NC(=O)C(=O)NCCN1CCN(C(=O)c2ccc(C(C)(C)C)cc2)CC1	-3.01
COc1cc(C(=O)NC(=S)Nc2ccc(NC(=O)c3ccco3)cc2)cc(OC)c1OC	-6.61
COc1cc(/C=N/NS(=O)(=O)c2ccc3ccccc3c2)ccc1OCCN1CCOCC1	-39.5
Cc1ccc(-n2ncc3c2CC(C)(C)CC3NC(=O)CCc2c(C)noc2C)cc1 (centres unmarked)	-32.3
Cc1ccccc1-n1c(-c2ccoc2)nc2ccccc2c1=O	6.09
COCCNC(=O)Cn1cc(S(=O)(=O)N2CCN(c3ccccc3F)CC2)c2ccccc2c1=O	-2.76
CC(=O)Nc1nc(SCc2ccc(Cl)cc2Cl)n[nH]1	16.4

SMILES	hERG current change (%, negative = inhibition) at 10uM [%]
CCOC(=O)c1c(NC(=O)CN2CCN(C(=O)c3ccco3)CC2)sc(C(N)=O)c1C	-20.1
Cc1c(C)c2c(OCC(=O)NCC(=O)NCC(=O)O)cc3c(c2oc1=O)CCC(C)(C)O3	15.2
CCOc1ccc(NC(=O)CN(C)C(=O)C2CCCC2)cc1OCC	27.8
Cn1c(OCc2cccnc2)nc2c1c(=O)n(Cc1ccc(F)cc1)c(=O)n2C	-51.9
Cl.c1ccc(COc2ccccc2CNC23CC4CC(CC(C4)C2)C3)cc1	-83.6
O=S(=O)(c1ccc(Oc2ccc(S(=O)(=O)N3CCOCC3)cc2)cc1)N1CCOCC1	9.29
Cc1nnc(NC(=O)CSc2nnc(-c3ccc(S(=O)(=O)N4CCCC4)cc3)n2C)s1	-3.39
Cc1cc(N2CCN(C)CC2)nc2ccc(NC(=S)N3CCOCC3)cc12	-15.4
CC1CCC(C(C)C)C(OC(=O)Cn2c(-c3ccc(F)cc3)[n+](C)c3ccccc32)C1.[Cl-] (centres unmarked)	-76.3
COc1cccc(CNc2ncnc3cc(OC)c(OC)cc23)c1	-11.6
CCCOc1ccccc1C1NC(=O)NC(C)=C1C(=O)OCc1ccccc1 (centres unmarked)	6.23
COc1ccc(-c2c(C)nc(N)nc2-c2ccc(OCc3ccc(C)cc3)cc2O)cc1OC	4.25
C#CCOCCOCCOCCNc1nc(N2CCN(C(=O)[C@H]([C@@H](C)CC)n3cc([C@@H](N)Cc4ccc(O)cc4)nn3)CC2)nc(N2CCN(C(=O)[C@H](Cc3cc4ccccc4[nH]3)n3cc([C@@H](N)C(C)CC)nn3)CC2)n1.Cl (some centres unmarked)	3.33
Cc1ccc2c(Cl)cc(Cl)c(OCc3c(C)noc3C)c2n1	8.92
Cc1sc2ncnc(N3CCC(C(=O)N(C)CC(=O)Nc4ccc(Cl)c(C(F)(F)F)c4)CC3)c2c1C	3.47
CCCCCn1c(-c2ccco2)nc2nc3ccccc3nc21	-67.5
CCOC(=O)N1CCN(c2nnnn2-c2ccccc2)CC1	-0.913
Cc1ccc(N(C(=O)c2snc(C(N)=O)c2N)C(C(=O)NCC2CCCO2)c2c[nH]c3ccccc23)cc1 (centres unmarked)	-6.36
O=c1c2ccccc2nc2n1CCO2	10.2
CCCc1noc2c1/C(=N\O)CC(CC(C)SCC)C2 (centres unmarked)	-11.1
Cc1ccc(NC(=O)N2CCC(NC(=O)C(C)(C)C)CC2)cc1	10.1
COc1ccc(OC)c(S(=O)(=O)Nc2ccc3c(c2)n(C)c(=O)n3C)c1	1.61

SMILES	hERG current change (%, negative = inhibition) at 10uM [%]
O=C1c2ccccc2C(=O)N1CCSc1ncn[nH]1	19.7
CCOc1ccc2nc(NS(=O)(=O)c3cccs3)sc2c1	20.8
CCC(Sc1nc2ccccc2o1)C(=O)Nc1nnc(C)s1 (centres unmarked)	-12.4
CC1CCC(N2CCN(C(=O)COc3ccccc3)CC2)CC1.O=C(O)C(=O)O (centres unmarked)	-31.4
CCc1noc(C)c1C(=O)N1CCCC(N2CCN(c3ccc(F)cc3)CC2)C1 (centres unmarked)	-27.2
O=C(c1ccc(Oc2cc(Cl)cc(Cl)c2)o1)N1CCCCC1	-7.03
COc1ccc(NC(=O)CSc2nnc(Cc3ccccc3)c(=O)n2N)c(OC)c1	-18.1
CCOc1ccc(N=Nc2c(C)[nH]n(-c3ccccc3)c2=O)cc1	18.6
O=C(CSc1nnc(C2CC2)n1C1CC1)Nc1cccc(Br)c1	-75.1
O=C(Nc1ccc(Oc2cccnc2)cc1)C1CCN(Cc2ccc(F)cc2)CC1	-55.2
COc1ccccc1CCNC(=O)C(C)n1nc(C)c2c(C)n(-c3ccccc3)nc2c1=O (centres unmarked)	-12.3
CN1CCN(Cc2cccc(Oc3ccc(Cl)cc3)c2)CC1	1.98
COc1cccc(OCC(O)CN2CCc3ccccc3C2)c1.Cl (centres unmarked)	-71.1
COC(=O)c1sc(S(=O)(=O)NCc2cccs2)c(C(=O)OC)c1C	-19.1
O=C(N/N=C/c1ccc(OC(=O)c2cccs2)cc1)c1ccc(F)cc1	10
O=C(CSc1ccc2nnc(-c3ccncc3)n2n1)NCc1ccco1	-25.8
Cc1ccc(N/C(N)=N/c2nc(C)cc(C)n2)cc1	-68.7
Cc1cccc(N(C(=O)CNC(=O)c2ccco2)C(C(=O)NCC2CCCO2)c2ccccc2)c1 (centres unmarked)	9.57
C=CCn1c(=O)c(C(=O)NC(C)c2ccccc2)c(O)c2ccccc21 (centres unmarked)	18.3
CN1CCC(=NNC(=O)CN(c2ccc(Oc3ccccc3)cc2)S(C)(=O)=O)CC1	9.51
